Only some compounds are listed: those with a hit (about 9% of all), similar ones and a draw of the others.
BAZ2B inh: blocks human BAZ2B | Q9UIF8 | AlphaScreen BAZ2B-H3K14Ac peptide displacement | Potency, µM (series often up to 114 µM), most hits filed as inhibitors | 360,000 compounds, 4.4% hits | AID 504333; note: nearly all actives have a fitted effect of over 60% in size
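BAZ2B 50 nM plus b-H3(5-23)K14Ac 50 nM, PBS pH 7.4/0.01% Tween-20, 30 min RT; compound added (max 110 uM), 30 min RT; streptavidin donor/Ni-chelate acceptor beads 10 ug/mL final, 20 min dark; AlphaScreen read.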
G9a block: G9a (human) methyltransferase inhibition; 350,000 compounds, 8.8% hits; AID 504332; G9a H3K9 monomethylation, AlphaScreen, 2 h; Potency, µM (titrated, usually from 102 µM), usual class: inhibitors; note: nearly all actives have a fitted effect of over 75% in size
Target sequence (Q96KQ7 913-1193 limits assumed): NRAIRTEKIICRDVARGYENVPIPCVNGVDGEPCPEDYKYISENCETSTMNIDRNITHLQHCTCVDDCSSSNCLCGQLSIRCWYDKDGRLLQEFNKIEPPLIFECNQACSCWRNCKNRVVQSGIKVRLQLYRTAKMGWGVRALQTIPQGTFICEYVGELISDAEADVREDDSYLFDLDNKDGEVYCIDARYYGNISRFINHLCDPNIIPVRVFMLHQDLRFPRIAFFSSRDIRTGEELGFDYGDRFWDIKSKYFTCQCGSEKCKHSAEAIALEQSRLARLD
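Signal arises when biotinylated H3K9 peptide, once monomethylated, bridges streptavidin donor and antibody-captured acceptor beads. Enzyme at 20 nM was preincubated 15 min with test compounds; peptide 500 nM and SAM 20 uM then reacted for 2 h.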
HP1b chromo inh: inhibitors of HP1-beta chromodomain binding to methylated histone tails | P83916 | AlphaScreen HP1-beta / biotin-H3K9me3 peptide binding | Potency, µM (top dose mostly 114 µM), actives largely listed as inhibitors | 390,000 compounds, 0.56% hits | AID 540317; note: nearly all actives have a fitted effect of over 70% in size
Target sequence (P83916 whole entry, looked up): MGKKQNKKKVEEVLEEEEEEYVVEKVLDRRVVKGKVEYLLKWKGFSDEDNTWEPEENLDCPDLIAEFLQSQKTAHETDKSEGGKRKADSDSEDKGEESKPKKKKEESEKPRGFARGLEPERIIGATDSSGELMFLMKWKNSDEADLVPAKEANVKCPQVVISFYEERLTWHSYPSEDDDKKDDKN
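HP1-beta protein (50 nM final) preincubated 30 min at room temperature with biotinylated H3(1-18)K9me3 peptide (50 nM) in PBS pH 7.4, 0.01% Tween-20, then compound added for 30 min. AlphaScreen streptavidin donor/nickel chelate acceptor beads (10 ug/mL final), 30 min dark, luminescence read.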
12-LOX inh: ALOX12 (human) lipoxygenase inhibition | P18054 | purified 12hLO, xylenol orange hydroperoxide absorbance | Potency, µM (top dose mostly 108 µM), hits mostly inhibitors | 580,000 compounds, 1.1% hits | AID 1671190
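Purified human 12hLO (150 nM final) in 25 mM Hepes, 0.01% Triton X-100, pH 7.0 was preincubated 15 min at room temperature with compound. Then 40 uM arachidonic acid was added, 30 min. Hydroperoxide was read by Fe-XO absorbance ratio 573/405 nm.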
JMJD2A Tudor inh: blocks the human JMJD2A Tudor domain | O75164 | AlphaScreen JMJD2A-Tudor / H3K4me3 peptide binding | Potency, µM (series often up to 114 µM), usual class: inhibitors | 390,000 compounds, 4.4% hits; note: nearly all actives have a fitted effect of over 50% in size
PLK1 PBD block: blocks phosphopeptide binding to human PLK1 polo-box domain; 360,000 compounds, 2.8% hits; AID 720504; Potency, µM, usual class: inhibitors; Plk1 PBD binding of FITC phosphopeptide, fluorescence polarization; P53350; note: series mostly up to about 57 µM; nearly all actives have a fitted effect of over 65% in size
Hits are given with their value; – = inactive; ? = inconclusive; · = no result shown; [ ] = another dose, or the depositor's remark. Calls come from the whole dose curve; as a rule, active = well fitted curve in the direction sought with a large enough effect; inconclusive = small, poorly fitted or top-dose-only effect, or another doubt; inactive = no such curve, though single readings can be large; an effect the other way counts as inactive or inconclusive.

SMILES	BAZ2B inh	G9a block	HP1b chromo inh	12-LOX inh	JMJD2A Tudor inh	PLK1 PBD block
CC1(C)C(=O)CC[C@@]2(C)C1=CCC1C2CC[C@]2(C)C(=O)CCC12 (stereo partly specified)	·	·	–	–	–	–
O=[N+]([O-])c1ccc(N2CCNCC2)cc1N1CCCCCC1	?	?	–	?	?	–
CN1OC[C@@H]2CN3C4(C[C@@H]21)c1ccccc1C3(c1ccccc1)c1ccccc14	·	·	·	–	·	·
CN1CCN(c2ccc([N+](=O)[O-])c(NCc3ccco3)c2)CC1	?	?	–	–	?	–
CCCC1(CCO)C(=O)NC(=S)NC1=O	·	·	–	–	20µM	–
O=C1NCCOC(=O)[C@@H](Cc2ccc(F)cc2)CC/C=C/C[C@H]1CC(=O)N(CCO)Cc1ccccc1	·	·	–	–	–	–
O=C1NCN(c2ccccc2)C12CCN(CCCOc1ccc(F)cc1)CC2	·	–	·	?	·	·
CN1CCN(Cc2cc(C(C)(C)C)c(O)c(C(C)(C)C)c2)CC1	?	8.9µM	?	?	2.2µM	24µM
Cn1c(O)c(/C=N/N2CCOCC2)c(=O)n(C)c1=S	–	·	–	–	–	–
O=C1C=Cc2ccccc2C1=O	40µM	8.9µM	·	·	·	·
Cc1cccc(NC(=S)NC2CC3CCC(C2)N3Cc2ccco2)c1 (stereo unspecified)	–	?	–	–	–	–
CCC1(O)C(=O)OCc2c1cc1n(c2=O)Cc2cc3cc(O)ccc3nc2-1 (stereo unspecified)	·	·	–	–	?	12µM
Cc1nc(-c2ccccc2)cc([C@H]2CN3CC[C@H]2C[C@@H]3CNC(=O)C2CCC2)n1	·	·	·	–	·	·
COc1ccc(C(=O)CC(c2ccc3c(c2)OCO3)c2c(O)c3ccccc3oc2=O)cc1OC (stereo unspecified)	·	·	·	–	·	–
COC(=O)c1cn(CCOc2ccccc2)c2ccccc12	–	–	–	–	–	–
O=C1NC(=O)N(c2ccc3c(c2)OCO3)C(=O)/C1=C\c1ccsc1	–	·	–	?	–	4.7µM
COC(=O)c1nc(-c2ccc3c(n2)C(=O)C(N)=C(OC)C3=O)c(N)c(-c2ccc(OC)c(OC)c2O)c1C	?	10µM	–	16µM	–	–
CCOc1ccc(CNC(=O)CSc2c3c(nc4cc(Cl)ccc24)CCCC3)cc1	–	–	–	–	–	·
CN1CCN(c2ccc([N+](=O)[O-])cc2Cl)CC1	–	·	–	–	–	–
CCC1(C)CC(C(N)=S)CCO1 (stereo unspecified)	?	–[12.7 µM]	?	8.9µM	56µM	2.1µM
CCOc1ccccc1N1C(=O)CC(=O)NC1=O	?	79µM	–	–	–	–
CC(=O)C1CCC2(O)C3CCC4=CC(=O)CCC4(C)C3CCC12C (stereo unspecified)	·	·	–	–	–	–
CC[C@]1(C2=NCCN2)Cc2ccccc2O1	·	·	·	–	·	·
CCOP(=O)(Cc1cc(C(=O)CC)c(C)o1)OCC	–	8.9µM	–	?	–	–
Nc1nonc1C(=O)N/N=C/c1ccc([N+](=O)[O-])o1	56µM	50µM	?	–	?	–
SMILES	BAZ2B inh	G9a block	HP1b chromo inh	12-LOX inh	JMJD2A Tudor inh	PLK1 PBD block
COc1ccc(N2CC(C(=O)NCc3ccco3)CC2=O)cc1 (stereo unspecified)	–	18µM	–	–	?	–
NS(=O)(=O)c1ccc(CNC(=O)COc2ccc3c4c(c(=O)oc3c2)CCCC4)cc1	–	–	–	–	35µM	24µM
N#CCn1c(CCl)nc2ccccc2c1=O	–	56µM	–	–	–	?
CC1(C)N([O-])[N+](=O)C1(C)Br (stereo unspecified)	·	–[2.33 µM]	·	·	·	·
CCCNC(=O)N1[C@H]2CC[C@@H]1C(C(=O)OC)=C(c1cccc(Cl)c1)C2	–	–[0.501 µM]	–	–	–	–
CCCCCCC1CC(C)(C(=O)CNc2nncs2)OC1=O (stereo unspecified)	–	14µM	–	–	–	–
COC(=O)[C@@]1(OC)C[C@@H]2O[C@@]1(C)n1c3ccccc3c3c4c(c5c6ccccc6n2c5c31)C(=O)N(C)C4	·	–[12.7 µM]	·	·	·	·
